# Assay results: ChEMBL document CHEMBL3988442, “University of Dundee, Small-Polar-MMV Screening Library” (2021)
# For some assays here: Entries with a potency or affinity are not part of this list.
# Key:
# Design in all cases: scale not given: direction of the effect not stated beside the values
# [1] = biological target: Protein translocase subunit SecA (Escherichia coli (strain K12)) (UniProt P10408); test: Assay to Identify E. coli SecA ATPase Inhibitors; assay type: functional; conditions: 30 µM
# Chain of Protein translocase subunit SecA (Escherichia coli (strain K12)) (P10408 whole entry): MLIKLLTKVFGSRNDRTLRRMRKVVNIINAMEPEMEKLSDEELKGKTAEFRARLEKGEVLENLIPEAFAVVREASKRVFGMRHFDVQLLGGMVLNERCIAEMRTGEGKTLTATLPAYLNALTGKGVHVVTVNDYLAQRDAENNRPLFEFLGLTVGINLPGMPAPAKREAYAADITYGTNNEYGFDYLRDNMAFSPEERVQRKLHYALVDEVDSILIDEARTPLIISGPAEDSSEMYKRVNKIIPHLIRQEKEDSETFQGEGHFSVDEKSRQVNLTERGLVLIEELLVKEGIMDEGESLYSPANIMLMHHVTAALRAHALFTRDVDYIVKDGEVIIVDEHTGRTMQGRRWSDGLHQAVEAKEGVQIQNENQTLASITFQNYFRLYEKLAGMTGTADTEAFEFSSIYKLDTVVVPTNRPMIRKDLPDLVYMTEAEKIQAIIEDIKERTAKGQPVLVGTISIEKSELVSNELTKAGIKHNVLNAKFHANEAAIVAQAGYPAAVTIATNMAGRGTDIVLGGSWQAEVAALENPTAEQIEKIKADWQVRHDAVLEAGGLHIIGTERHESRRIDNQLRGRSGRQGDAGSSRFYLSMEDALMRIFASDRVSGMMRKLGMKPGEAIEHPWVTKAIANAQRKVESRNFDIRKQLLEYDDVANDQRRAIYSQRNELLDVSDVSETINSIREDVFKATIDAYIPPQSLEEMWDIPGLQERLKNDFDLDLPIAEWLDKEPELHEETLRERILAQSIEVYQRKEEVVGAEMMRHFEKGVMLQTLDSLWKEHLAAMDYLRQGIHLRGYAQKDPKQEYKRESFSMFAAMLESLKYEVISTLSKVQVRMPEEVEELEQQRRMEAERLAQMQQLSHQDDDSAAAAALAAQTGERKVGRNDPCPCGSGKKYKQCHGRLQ
# [2] = biological target: T1, Ubiquitin-activating enzyme e1, putative (Leishmania donovani (strain BPK282A1)) (UniProt E9BSI1); test: Leishmania donovani Ubiquitin Activating Enzyme (LdE1); assay type: functional; conditions: 30 µM
# T1 sequence (whole entry): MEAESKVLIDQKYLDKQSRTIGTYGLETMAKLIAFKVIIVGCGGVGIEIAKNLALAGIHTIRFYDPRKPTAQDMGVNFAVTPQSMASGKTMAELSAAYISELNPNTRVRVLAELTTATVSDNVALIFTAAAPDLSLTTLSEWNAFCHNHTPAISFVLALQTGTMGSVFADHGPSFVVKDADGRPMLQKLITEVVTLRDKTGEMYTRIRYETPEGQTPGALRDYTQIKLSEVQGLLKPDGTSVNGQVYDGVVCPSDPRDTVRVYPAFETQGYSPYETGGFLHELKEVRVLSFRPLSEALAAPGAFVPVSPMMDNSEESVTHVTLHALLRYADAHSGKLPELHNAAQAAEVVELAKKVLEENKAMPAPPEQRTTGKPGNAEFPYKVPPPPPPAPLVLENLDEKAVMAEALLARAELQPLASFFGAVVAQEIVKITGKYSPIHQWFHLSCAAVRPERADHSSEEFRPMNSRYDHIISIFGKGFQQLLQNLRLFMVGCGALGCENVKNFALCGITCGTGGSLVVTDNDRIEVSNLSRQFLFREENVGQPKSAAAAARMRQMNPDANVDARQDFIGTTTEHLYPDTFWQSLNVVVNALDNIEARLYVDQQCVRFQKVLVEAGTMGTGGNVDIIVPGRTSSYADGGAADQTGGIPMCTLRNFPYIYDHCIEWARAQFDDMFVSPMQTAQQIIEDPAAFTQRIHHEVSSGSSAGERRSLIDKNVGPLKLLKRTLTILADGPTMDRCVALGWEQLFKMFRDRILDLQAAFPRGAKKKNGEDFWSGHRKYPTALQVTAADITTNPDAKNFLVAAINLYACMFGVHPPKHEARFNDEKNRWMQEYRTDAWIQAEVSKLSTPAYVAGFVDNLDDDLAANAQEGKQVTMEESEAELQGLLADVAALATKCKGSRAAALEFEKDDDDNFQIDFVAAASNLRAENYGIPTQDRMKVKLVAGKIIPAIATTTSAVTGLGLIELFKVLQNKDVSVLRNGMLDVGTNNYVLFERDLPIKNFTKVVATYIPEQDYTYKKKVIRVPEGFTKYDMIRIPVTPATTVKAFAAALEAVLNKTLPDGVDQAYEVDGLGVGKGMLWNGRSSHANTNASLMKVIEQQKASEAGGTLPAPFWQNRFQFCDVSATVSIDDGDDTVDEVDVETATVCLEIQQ
# [3] = biological target: AMP-activated protein kinase, AMPK (Homo sapiens) (UniProt P54646+O43741+P54619+Q9UGJ0+Q9Y478+Q13131+Q9UGI9); test: AMP-dependent Kinase enzyme assay. An in vitro enzyme assay that detects ADP turnover that is directly proportional to AMPK activity. This uses naive AMPK that is activated during the assay with MK-8722; assay type: functional; conditions: 30 µM
# [4] = biological target: Sialic acid-binding Ig-like lectin 9 (Homo sapiens) (UniProt Q9Y336); test: Hs-Siglec9 ALPHAscreen SOP 20170721; conditions: 10 µM
# Chain of Sialic acid-binding Ig-like lectin 9 (Homo sapiens) (Q9Y336 whole entry): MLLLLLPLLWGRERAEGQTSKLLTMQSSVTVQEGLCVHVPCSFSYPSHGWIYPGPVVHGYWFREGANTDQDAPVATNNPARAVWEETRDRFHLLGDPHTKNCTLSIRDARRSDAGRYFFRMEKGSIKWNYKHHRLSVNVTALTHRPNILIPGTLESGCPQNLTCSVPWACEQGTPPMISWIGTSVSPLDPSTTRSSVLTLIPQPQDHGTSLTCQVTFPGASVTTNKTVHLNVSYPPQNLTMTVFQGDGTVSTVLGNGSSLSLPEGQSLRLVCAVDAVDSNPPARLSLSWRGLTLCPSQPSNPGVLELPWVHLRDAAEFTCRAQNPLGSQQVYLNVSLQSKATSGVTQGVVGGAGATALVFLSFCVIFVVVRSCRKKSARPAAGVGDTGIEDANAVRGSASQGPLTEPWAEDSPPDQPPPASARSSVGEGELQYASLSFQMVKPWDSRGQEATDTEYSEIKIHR
# [5] = test system: Trypanosoma cruzi; test: Trypanosoma cruzi phosphomannomutase and mannose-1-phosphate guanylyltransferase assay; assay type: functional; conditions: 10 µM
# [6] = biological target: T2, Arginase-2, mitochondrial (Homo sapiens) (UniProt P78540); test: in vitro enzyme assay to detect the production of urea directly proportional to the activity of Arginase II; assay type: functional; conditions: 33.3 µM; also: in the data most compounds retested in dose-response had high values
# T2 sequence (whole entry): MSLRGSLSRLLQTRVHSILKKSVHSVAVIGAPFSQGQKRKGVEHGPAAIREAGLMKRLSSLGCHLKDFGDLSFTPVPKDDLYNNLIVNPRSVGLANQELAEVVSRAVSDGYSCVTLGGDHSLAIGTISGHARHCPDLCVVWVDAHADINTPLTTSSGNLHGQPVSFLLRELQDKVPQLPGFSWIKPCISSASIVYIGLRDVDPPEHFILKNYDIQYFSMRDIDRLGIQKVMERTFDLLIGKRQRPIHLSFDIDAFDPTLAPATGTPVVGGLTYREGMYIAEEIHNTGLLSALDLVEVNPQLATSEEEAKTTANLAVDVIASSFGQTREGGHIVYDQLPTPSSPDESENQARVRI
# [7] = biological target: T3, Proteasome subunit beta (Trypanosoma cruzi) (UniProt O96673); test: Trypanosoma cruzi proteasome chymotrypsin-like activity (TcProtChymo) assay.; also: in the data most compounds retested in dose-response had high values; assay type: functional; conditions: 9.37 µM
# T3 sequence (whole entry): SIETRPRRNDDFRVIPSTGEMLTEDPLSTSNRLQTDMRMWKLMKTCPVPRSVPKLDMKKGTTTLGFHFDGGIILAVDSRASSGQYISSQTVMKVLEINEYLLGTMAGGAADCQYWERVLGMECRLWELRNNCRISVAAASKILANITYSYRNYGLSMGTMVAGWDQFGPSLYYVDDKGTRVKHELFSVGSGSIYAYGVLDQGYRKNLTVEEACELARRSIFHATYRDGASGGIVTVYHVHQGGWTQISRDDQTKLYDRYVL
# [8] = organism: Homo sapiens; test: To identify inhibition of the IFN signalling (Jak-Stat) pathway via expression of an eGFP reporter gene under the control of an IFN-stimulated response element (ISRE) containing MxA promoter.; assay type: functional; conditions: 30 µM
# [9] = biological target: T4, Tyrosyl-tRNA synthetase, putative (Trypanosoma cruzi (strain CL Brener)) (UniProt Q4DSP6); test: Trypanosoma cruzi tyrosyl tRNA synthetase (TcYRS) _High Tyrosine SOP; assay type: functional; conditions: 30 µM; also: in the data most compounds retested in dose-response had high values
# T4 sequence (whole entry): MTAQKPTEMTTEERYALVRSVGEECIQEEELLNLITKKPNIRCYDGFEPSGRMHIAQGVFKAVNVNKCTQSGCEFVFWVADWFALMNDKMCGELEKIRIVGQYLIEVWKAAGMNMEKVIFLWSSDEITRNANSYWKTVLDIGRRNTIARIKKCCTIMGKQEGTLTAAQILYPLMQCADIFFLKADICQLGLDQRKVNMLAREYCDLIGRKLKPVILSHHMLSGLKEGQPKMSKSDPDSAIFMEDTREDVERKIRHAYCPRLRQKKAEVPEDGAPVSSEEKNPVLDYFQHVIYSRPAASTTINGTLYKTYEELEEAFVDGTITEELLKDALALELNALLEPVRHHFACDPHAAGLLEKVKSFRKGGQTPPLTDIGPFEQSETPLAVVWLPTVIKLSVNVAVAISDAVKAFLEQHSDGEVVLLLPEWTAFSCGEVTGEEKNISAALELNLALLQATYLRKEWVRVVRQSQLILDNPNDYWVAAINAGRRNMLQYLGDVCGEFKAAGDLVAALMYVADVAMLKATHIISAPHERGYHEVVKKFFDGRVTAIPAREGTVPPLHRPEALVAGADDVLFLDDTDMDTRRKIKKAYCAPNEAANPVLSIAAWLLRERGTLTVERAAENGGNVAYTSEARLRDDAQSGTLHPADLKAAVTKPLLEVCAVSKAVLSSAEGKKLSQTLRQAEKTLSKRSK
# [10] = biological target: T4, Tyrosyl-tRNA synthetase, putative (Trypanosoma cruzi (strain CL Brener)); test: Trypanosoma cruzi tyrosyl tRNA synthetase (TcYRS) SOP; assay type: functional; conditions: 30 µM
# [11] = biological target: Chromo domain-containing protein 1 (Saccharomyces cerevisiae (strain ATCC 204508 / S288c) (Baker's yeast)) (UniProt P32657); test: ScCHD-1 Enzyme Inhibition Assay; assay type: functional; conditions: 30 µM; also: in the data most compounds retested in dose-response had high values
# Chain of Chromo domain-containing protein 1 (Saccharomyces cerevisiae (strain ATCC 204508 / S288c) (Baker's yeast)) (P32657 whole entry, the tested form may be a part): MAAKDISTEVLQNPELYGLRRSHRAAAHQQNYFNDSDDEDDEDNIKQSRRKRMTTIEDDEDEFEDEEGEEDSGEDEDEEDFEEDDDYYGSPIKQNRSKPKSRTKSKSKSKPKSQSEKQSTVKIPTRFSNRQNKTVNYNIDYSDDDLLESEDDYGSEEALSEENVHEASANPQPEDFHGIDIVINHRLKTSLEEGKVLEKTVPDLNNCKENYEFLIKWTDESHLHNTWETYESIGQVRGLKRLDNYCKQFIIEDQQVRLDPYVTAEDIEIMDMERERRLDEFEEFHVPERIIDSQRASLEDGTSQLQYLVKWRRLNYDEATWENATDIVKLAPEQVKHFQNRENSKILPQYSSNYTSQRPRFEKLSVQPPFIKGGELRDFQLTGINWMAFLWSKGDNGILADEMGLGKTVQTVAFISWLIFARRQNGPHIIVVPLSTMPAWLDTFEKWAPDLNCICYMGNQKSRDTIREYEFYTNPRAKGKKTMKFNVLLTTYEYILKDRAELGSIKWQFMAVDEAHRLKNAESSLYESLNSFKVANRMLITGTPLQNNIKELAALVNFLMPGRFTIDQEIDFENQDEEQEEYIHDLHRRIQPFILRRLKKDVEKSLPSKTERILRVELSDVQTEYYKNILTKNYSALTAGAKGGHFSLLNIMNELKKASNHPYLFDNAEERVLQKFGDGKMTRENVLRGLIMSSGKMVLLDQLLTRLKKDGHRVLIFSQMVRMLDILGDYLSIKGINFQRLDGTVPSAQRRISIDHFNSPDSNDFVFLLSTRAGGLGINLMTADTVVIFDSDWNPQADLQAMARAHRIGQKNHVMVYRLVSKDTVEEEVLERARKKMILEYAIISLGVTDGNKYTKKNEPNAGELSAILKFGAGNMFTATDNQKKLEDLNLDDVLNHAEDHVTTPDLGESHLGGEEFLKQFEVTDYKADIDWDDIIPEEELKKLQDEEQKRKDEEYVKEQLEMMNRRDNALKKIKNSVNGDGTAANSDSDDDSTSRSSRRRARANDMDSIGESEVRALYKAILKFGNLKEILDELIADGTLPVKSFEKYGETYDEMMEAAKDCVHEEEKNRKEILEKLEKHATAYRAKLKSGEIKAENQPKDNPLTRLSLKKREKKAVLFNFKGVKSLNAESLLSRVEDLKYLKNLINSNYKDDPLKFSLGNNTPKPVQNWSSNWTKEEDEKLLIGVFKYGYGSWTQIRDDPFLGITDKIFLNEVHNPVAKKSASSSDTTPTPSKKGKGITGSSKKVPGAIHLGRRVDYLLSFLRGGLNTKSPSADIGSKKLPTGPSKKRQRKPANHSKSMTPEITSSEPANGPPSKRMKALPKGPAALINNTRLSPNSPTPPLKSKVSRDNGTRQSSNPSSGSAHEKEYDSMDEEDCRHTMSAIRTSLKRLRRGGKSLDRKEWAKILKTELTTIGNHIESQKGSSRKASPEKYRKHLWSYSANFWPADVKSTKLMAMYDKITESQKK
SMILES,Percent Effect [1],Percent Effect [2],Percent Effect [3],Percent Effect [4],Percent Effect [5],Percent Effect [6],Percent Effect [7],Percent Effect [8],Percent Effect [9],Percent Effect [10],Percent Effect [11]
O=c1cc2c(nn1CN1CCN(c3ccccc3)CC1)CCC2,-2.18%,12%,-4.49%,2.85%,0%,-1.23%,15%,11.5%,6.35%,15.4%,-9.54%
COc1cccc(C(=O)N2CCc3ncnc(C)c3CC2)c1,-2.5%,2.74%,-0.34%,2.4%,-5.16%,0.399%,10.4%,2.5%,6.25%,11.1%,-8.63%
Cc1ccc(SCC(=O)NS(=O)(=O)c2ccc3c(c2)OCCO3)cc1,-2.38%,-10.5%,2.56%,-1.45%,5.45%,-2.68%,15%,3.33%,-6.37%,-7.32%,-0.431%
CCc1nc(NS(=O)(=O)c2ccc(F)cc2C)no1,-4.36%,-2.67%,-5.09%,21.3%,8.67%,-0.521%,-0.872%,15.9%,0.546%,6.17%,-1.94%
Cc1cc(C)n(CCCNC(=O)C(C)NC(=O)c2ccccc2Cl)n1 (configuration not stated),-2.06%,5.26%,4.16%,-4.01%,-2.63%,0%,6.81%,-13.1%,5.32%,10.4%,-5.43%
COc1ccc2c(c1)CCN(CCC(=O)O)CC2,0.2%,16.2%,-5.1%,15.3%,1.74%,1.91%,13.6%,6.58%,5.82%,17.1%,-1.92%
O=C(CCCc1ncc(-c2ccccc2)o1)N1CCN(CCO)CC1,-2.7%,20.2%,6.12%,-6.16%,-1.04%,3.04%,14.2%,6.15%,4.43%,13.9%,-3.58%
COCCNS(=O)(=O)c1cccc2c1CN(C(=O)c1ccccc1)CC2,-6.17%,-4.17%,4.56%,0.0622%,-1.65%,-2.21%,4.39%,34.9%,-4.21%,-10.3%,4.48%
O=C(CCN1CCC(C(=O)c2cc(F)ccc2F)CC1)NC1CC1,-5.55%,5.26%,2.46%,2.22%,-0.0974%,-1.18%,12.4%,16.9%,3.19%,15.6%,-3.85%
COc1ccc(CCN2CCN(C(=O)c3scnc3C)CC2)cc1,-2.7%,10.5%,2.58%,0.569%,3.8%,-3.55%,16%,-22.1%,6.38%,10.4%,-3.62%
O=C(CCCc1cn[nH]c1)N1CCOCC(O)C1 (configuration not stated),-5.63%,0%,-4.88%,-7.04%,0%,-0.455%,5.86%,-11.9%,5.38%,10%,-3.63%
COCC1COCCC12CCN(C(=O)CCc1ccccc1)CC2 (configuration not stated),-7.38%,0%,1.05%,-3.38%,-2.73%,0%,4.65%,-6.87%,3.96%,3.66%,6.04%
O=C(COc1cccc2c1CCC2=O)NCc1ccccc1F,-2.77%,13.2%,2.6%,-2.18%,4.58%,11.8%,9.49%,11%,3.19%,10.4%,-2.42%
Cc1ccc(C(CNCc2ccncc2)N2CCOCC2)s1 (configuration not stated),-9.26%,-2.7%,-3.34%,21.5%,-2.73%,1.67%,17.8%,18.3%,1.98%,-1.22%,-7.13%
N#Cc1cccc(CS(=O)(=O)NCCC(O)c2ccccc2)c1 (configuration not stated),13%,5.33%,-6.17%,7.18%,4.77%,15.1%,16.2%,3.01%,4.92%,16.1%,-6.38%
Cc1cnn(C2CCCN(C(=O)c3ccn(C)c(=O)c3)C2)c1 (configuration not stated),-0.722%,7.79%,-5.73%,-4%,1.08%,5.68%,-3.15%,20.6%,3.81%,11.8%,-14.6%
COCC1CC2(CCN(C(=O)c3occc3C)CC2)CO1 (configuration not stated),-0.186%,2.6%,22.5%,0.84%,-6.61%,4.52%,3.65%,5.99%,-2.12%,-1.28%,-1.99%
CCS(=O)(=O)N1C[C@H]2CN(Cc3cccnc3)C(=O)[C@H]2C1,-1.39%,2.7%,0.503%,1.84%,-6.25%,0%,10.9%,19.2%,4.95%,6.1%,1.54%
Cc1ccc(S(=O)(=O)N2CSCC2C(=O)N(C)C2CC2)cc1Cl (configuration not stated),-5.45%,5.41%,-2.19%,10.8%,6.16%,1.74%,7.47%,5.7%,0%,3.7%,-5.33%
Cc1cc(C)n(C2CN(CC(O)c3ccc4c(c3)OCO4)C2)n1 (configuration not stated),-2.6%,-13%,0.139%,7.69%,3.37%,-2.85%,4.56%,26.7%,15.5%,12.2%,-2.01%
CCn1cnnc1C1CCN(C(=O)c2cc3c(s2)CCC3)CC1,-5.61%,20.2%,-5.35%,8.78%,6.52%,-7.22%,20.2%,-5.6%,8.37%,21.5%,-4.66%
Cc1ccc(CN2Cc3nnn(C)c3C(COCCN(C)C)C2)s1 (configuration not stated),-6.87%,2.7%,-1.39%,-1.89%,-5.57%,-3.72%,4.89%,15%,2.15%,8.64%,-3.26%
